Active and inactive are the calls of the source.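 How the source made its calls: active means cell survival after UV exposure 2 SD above solvent-only control wells at 10 µM, confirmed on one or two repeats; inactive means the rest.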
Test: cell survival after pyrene fatty acid photosensitization – ZR-82 cells, Analyticon library, screen 2, phospholipid biosynthesis inhibitor project, primary screen (AID 1347383);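 further: survival reflects blocked phospholipid synthesis cutting uptake of the phototoxic fatty acid; compound and fatty acid exposure 3 h then viability read next day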
Conditions: ZR-82 CHO cells, pyrene-fatty acid UV killing, CellTiter Blue; at 10 µM; peroxisome-deficient CHO-K1 variant; with DGAT-1, DGAT-2 and ACAT inhibitors

SMILES | outcome
COc1cc(/C=C/C(=O)O)cc(OC)c1OC | inactive
CC(=O)c1c(O)cc(O)c(C/C=C(\C)CCC=C(C)C)c1O | inactive
CCCCCCCCC(=O)/C=C/C=C/C(=O)CCCC(=O)O | inactive
CC(=O)CCCCCCc1ccc2c(c1)OCO2 | inactive
O=C(O)CC(O)(Cc1ccc(O)cc1)C(=O)O (centres undefined) | inactive
CC(C)(O)/C=C/C1=CC(O)C(C)(O)CC1O (centres undefined) | inactive
C[C@@H]1O[C@@H](Oc2ccc(-c3coc4cc(O[C@@H]5O[C@@H](C)[C@H](O)[C@@H](O)[C@H]5O)ccc4c3=O)cc2)[C@H](O)[C@H](O)[C@H]1O | inactive
CCCc1c(C(=O)O)cc2c(c1O)C(=O)c1c(O)cccc1C2=O | inactive
COc1cc(O)c2c(=O)c3cc(O)c(O)cc3oc2c1 | inactive
COc1c2cccc(C)c2c(C=O)c2c(COC(C)=O)coc12 | inactive
Oc1cc(O)c2c(c1)O[C@H](c1ccc(O)c(O)c1)[C@@H](O)C2 | inactive
CC(C)CC1NC(=O)C2CCCN2C1=O (centres undefined) | inactive
Oc1cc(O)cc(/C=C/c2ccc(O)c(O)c2)c1 | inactive
COc1ccc(C(O)C(C)O)cc1 (centres undefined) | inactive
O=c1c(O)c(-c2ccc(O)c(O)c2)oc2cc(O)cc(O)c12 | inactive
CNC(=O)Oc1ccc2c(c1)[C@]1(C)CCN(C)[C@@H]1N2C | inactive
COc1cc(O)c(C(=O)c2c(C)cc(O)cc2OC)c(O)c1 | inactive
CC1(C)O[C@]23C[C@H]1C[C@H](OC(=O)c1ccoc1)[C@]2(C)[C@@H](OC(=O)c1ccoc1)CCC3(C)O (some centres undefined) | inactive
O=C1c2ccc(O)cc2C(=O)c2ccc(O)cc21 | inactive
